Activity calls are given as the source filed them. The calls were made as follows: active = hit-call score of the fitted dose curve at least 0.9, where 1 is the maximum; inactive = score below 0.9.
What follows are compounds tested against Glucocorticoid receptor (Homo sapiens) (UniProt P04150) (assay: ERF_FR_NR_hGR: Eurofins (ERF) Nuclear Receptor (NR) Radioligand Binding LeadHunter Assay for human Glucocorticoid Receptor (GR) Agonism, conducted at France lab site).
Experimental: ERF_FR_NR_hGR is a biochemical, single-readout assay that uses extracted gene-proteins in a cell-free assay. Measurements were taken 6 hour after chemical dosing in a 96-well plate. See GR Human Glucocorticoid NHR Binding (Agonist Radioligand) Assay, Cerep.ERF_FR_NR_hGR is an assay component calculated from the ERF_FR_NR_hGR assay. It is designed to measure radioligand binding using a type of binding reporter as detected by scintillation counting with radiometry technology.Data from the assay component ERF_FR_NR_hGR was analyzed at the assay endpoint, ERF_FR_NR_hGR, in the positive analysis fitting direction relative to DMSO as the negative control and baseline of activity. Using a type of binding reporter, gain-of-signal activity can be used to understand changes in binding as they relate to gene NR3C1. To generalize the intended target to other relatable targets, this assay endpoint is annotated to the nuclear receptor intended target family, where the subfamily is steroidal.
Human cells are incubated for 24 hours at 4C with [3H]dexamethasone ([…]) ligand and Dexamethazone as control inhibitor. Test Sample Requirements: Minimum for 1) Screen: 60 ul of 10 mM stock -OR- 1 mg (pre-weighed) for 10 uM final testing. 2) Dose Response: 90 ul of 10 mM stock -OR- 1 mg (pre-weighed) for a top concentration at 10 uM.

Glucocorticoid receptor (Homo sapiens), sequence (P04150 whole entry, looked up): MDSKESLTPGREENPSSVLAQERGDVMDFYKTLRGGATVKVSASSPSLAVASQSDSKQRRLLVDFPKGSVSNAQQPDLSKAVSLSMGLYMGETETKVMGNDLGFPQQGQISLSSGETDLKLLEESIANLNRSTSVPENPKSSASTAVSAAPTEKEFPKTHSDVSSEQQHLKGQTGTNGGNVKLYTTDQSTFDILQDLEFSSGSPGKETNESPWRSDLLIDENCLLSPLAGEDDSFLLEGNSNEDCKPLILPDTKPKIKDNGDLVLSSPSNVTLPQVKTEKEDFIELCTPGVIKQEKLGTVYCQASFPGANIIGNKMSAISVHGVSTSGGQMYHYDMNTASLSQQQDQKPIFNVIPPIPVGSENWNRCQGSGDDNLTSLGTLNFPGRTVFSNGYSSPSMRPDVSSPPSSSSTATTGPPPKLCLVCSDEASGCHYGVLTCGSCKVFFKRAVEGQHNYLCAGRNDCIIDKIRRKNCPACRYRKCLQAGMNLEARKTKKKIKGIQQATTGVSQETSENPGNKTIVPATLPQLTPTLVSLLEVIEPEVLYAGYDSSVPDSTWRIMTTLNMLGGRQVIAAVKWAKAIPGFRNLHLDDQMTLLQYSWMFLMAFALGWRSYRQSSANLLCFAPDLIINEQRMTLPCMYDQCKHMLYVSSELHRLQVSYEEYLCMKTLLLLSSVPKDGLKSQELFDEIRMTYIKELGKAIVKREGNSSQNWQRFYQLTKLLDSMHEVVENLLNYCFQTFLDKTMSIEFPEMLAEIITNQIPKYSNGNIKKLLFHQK

| Compound | AC50 |
| --- | --- |
| O=C(/C=C/c1ccc(O)cc1)CC(=O)/C=C/c1ccc(O)cc1 | 969 nM (active) |
